This is an account of results in PubChem BioAssay (Tox21).

Each structure is given as a SMILES string. Records with an inconclusive call do not appear. Unmarked numbers belong to inactive results. Calls of active or inactive are those of the source. The call rests on the fitted dose curve; in most records, active means well fitted curve in the direction sought with a large enough effect in the repeat runs; inconclusive means weak or mixed curves; inactive means no such curve, though single readings can be large; an effect the other way counts as inactive or inconclusive.
On the % scale 0 is the no-effect control and ±100 the full control effect; potency means the concentration at half of the fitted maximal effect.

Sequence of Luciferin 4-monooxygenase (Photinus pyralis) (P08659 whole entry, looked up): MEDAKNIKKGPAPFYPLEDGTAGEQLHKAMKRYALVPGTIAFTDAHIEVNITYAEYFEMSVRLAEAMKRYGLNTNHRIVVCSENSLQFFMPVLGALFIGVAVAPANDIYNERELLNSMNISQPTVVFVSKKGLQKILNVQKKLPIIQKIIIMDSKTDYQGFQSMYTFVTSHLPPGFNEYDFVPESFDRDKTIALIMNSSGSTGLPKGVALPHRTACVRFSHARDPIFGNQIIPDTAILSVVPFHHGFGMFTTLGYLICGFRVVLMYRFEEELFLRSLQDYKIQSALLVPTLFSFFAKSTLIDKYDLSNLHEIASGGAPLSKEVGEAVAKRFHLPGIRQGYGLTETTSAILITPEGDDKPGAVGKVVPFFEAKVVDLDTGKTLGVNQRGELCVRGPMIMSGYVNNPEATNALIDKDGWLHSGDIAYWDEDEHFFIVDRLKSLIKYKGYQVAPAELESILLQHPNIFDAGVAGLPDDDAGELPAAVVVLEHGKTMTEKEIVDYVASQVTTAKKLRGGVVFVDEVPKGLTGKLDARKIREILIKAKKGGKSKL

System in the first experiment: not listed separately
Kind of experiment: qHTS assay to identify small molecule antagonists of the estrogen related receptor (ERR) signaling pathway from Tox21 library - cell viability counter screen (AID 1224834). Further: nearly all actives have a fitted effect of over 30% in size. The conditions noted are these: ERR reporter cells viability, CellTiter-Fluor, 17.5 h; series mostly up to 92.4 µM; viability change, negative = cytotoxic: at the top concentration. The method in brief:
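In this quantitative HTS format, ERR cells receive compounds in DMSO and are incubated for 17.5 h at 37 C. Live-cell protease activity is then detected with CellTiter-Fluor.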
On the technique in general: qHTS replaces the single test concentration by a dilution series.
Consider `Cc1ccc(Cl)c(Nc2ccccc2C(=O)O)c1Cl`, for which the “viability change, negative = cytotoxic” value is -9.31% [at 42.5 µM].
Turning to `C=C(C)C(=O)OCCOCCOC(=O)C(=C)C`, the “viability change, negative = cytotoxic” value is 6.19%.
On the same count and under the same terms, in the case of `CC(C)(c1ccccc1)c1ccccc1` it was -0.551%; in that of `c1ccc(C[n+]2cccc3ccccc32)cc1`, -7.77%; in that of `CCC1CO1` (stereo not given), 0.492%.
Still for that read-out and setting: under `Cc1cscn1` stands -3.13%; under `CC1(C)S[C@@H]2[C@H](NC(=O)C(c3ccccc3)S(=O)(=O)O)C(=O)N2[C@H]1C(=O)O` (stereo not given in full), 1.95% [at 42.5 µM].
`CC1(C)[C@@H](OC(=O)CCC(=O)O)CC[C@]2(C)[C@H]3C(=O)C=C4[C@@H]5C[C@@](C)(C(=O)O)CC[C@]5(C)CC[C@@]4(C)[C@]3(C)CC[C@@H]12`: the “viability change, negative = cytotoxic” value is -2.3% [at 42.5 µM].
Consider `CC(=O)Oc1ccc([N+](=O)[O-])cc1CCl`, for which the Potency was 30.6 µM (active).
The same measure, in the same setting: in the case of `CCCCCCCCCCCCCCN(CCO)CCO` it was 61.1 µM (active).
Take `O=C(/C=C/c1ccc(O)c(O)c1)O[C@@H]1C[C@@](OC(=O)/C=C/c2ccc(O)c(O)c2)(C(=O)O)C[C@@H](O)[C@@H]1O`: the “viability change, negative = cytotoxic” value is -0.881% [at 42.5 µM].
As for `O[C@@H]1CO[C@H]2[C@@H]1OC[C@@H]2O`, the “viability change, negative = cytotoxic” value is -0.688% [at 42.5 µM].
Take `O=c1[nH]ncc2ccccc12`: the “viability change, negative = cytotoxic” value is -0.81%.
On to `O=C(CCCN1CC=C(n2c(=O)[nH]c3ccccc32)CC1)c1ccc(F)cc1`, for which the Potency is 33.5 µM (active).
As for `C=C/C(C)=C/C/C=C(\C)CCC=C(C)C`, the “viability change, negative = cytotoxic” value was -2.85%.
Take `CCOC(=O)c1ccc(C#Cc2ccc3c(c2)C(C)(C)CCS3)nc1`: the “viability change, negative = cytotoxic” value was -12% [at 42.5 µM].
For the compound `CCCCCCCCN`, the “viability change, negative = cytotoxic” value is -1.18%.
On the same count and under the same terms, under `CC1CC(C)C(=O)C1=O` (stereo not given) stands -3.72%; under `COC(=O)CCS`, 4.59%.
Consider `Cc1ccc2c(Br)cc(Br)c(O)c2n1`, for which the Potency was 11.9 µM (active).
Take `CCC(OCCCOC)OC(C)=O` (stereo not given): the “viability change, negative = cytotoxic” value is 2.6%.
In the case of `CO[C@]1(NC(=O)CSC(F)F)C(=O)N2C(C(=O)O)=C(CSc3nnnn3CCO)CO[C@H]21`, the “viability change, negative = cytotoxic” value is 0.499% [at 42.5 µM].
Still for that read-out and setting: in the case of `CCCCCCC(C)(C)C(=O)O` it was -2.3%; in that of `O=C1CCCCCCCCCCOCCCCO1`, -1.91%.
Same read-out and setting: in the case of `CCn1cc(C(=O)O)c(=O)c2cc(F)c(N3CCNCC3)cc21` it was -0.0574% [at 42.5 µM]; in that of `CCOc1ccccc1O[C@H](c1ccccc1)[C@H]1CNCCO1`, -0.0143% [at 42.5 µM].
On the same count and under the same terms, in the case of `Cc1[nH]cnc1CN1CCc2c(c3ccccc3n2C)C1=O` it was -1.38% [at 42.5 µM].
Take `CCCCCCCC/C=C\CCCCCCCCCCCC(=O)O`: the “viability change, negative = cytotoxic” value was 4.09%.
Regarding `Oc1cc2c(cc1O)[C@H]1c3ccc(O)c(O)c3OC[C@@]1(O)C2`, the Potency was 39 µM (active).
For the compound `O=C(OC(=O)c1ccccc1)c1ccccc1`, the “viability change, negative = cytotoxic” value was 2.52%.
As to `Brc1cc(Br)c(Oc2cc(Br)c(Br)cc2Br)cc1Br`, the “viability change, negative = cytotoxic” value was -3.58% [at 42.5 µM].
For `CCN(CC)CCNC(=O)COc1ccc(OC)cc1`, the “viability change, negative = cytotoxic” value was 0.194% [at 42.5 µM].
On the same count and under the same terms, in the case of `NNC(=O)CP(=O)(c1ccccc1)c1ccccc1` it was -1.05% [at 42.5 µM]; in that of `C=C(C)CCCC(C)CCO` (stereo not given), -5.52%; in that of `O=C(O)CCC(=O)C(=O)O`, 1.79%.
As to `Nc1ccc(N=Nc2ccccc2)c(N)c1`, the Potency was 26.7 µM (active).
As to `CC(C)=CCC1C(=O)N(c2ccccc2)N(c2ccccc2)C1=O`, the “viability change, negative = cytotoxic” value was -3.48% [at 42.5 µM].
With `COC(=O)CS`, the “viability change, negative = cytotoxic” value is -3.38%.
As to `CC(=O)OCC[N+](C)(C)C`, the “viability change, negative = cytotoxic” value is 1.12% [at 42.5 µM].
Take `NCCNCCO`: the “viability change, negative = cytotoxic” value is -1.12%.

In another experiment the target is Luciferin 4-monooxygenase (Photinus pyralis) (UniProt P08659). Nature of the experiment: qHTS assay to identify small molecule inhibitors of firefly luciferase (AID 1224835). Further: nearly all actives have a fitted effect of over 25% in size. Particulars: purified P. pyralis luciferase, luminescence inhibition; series mostly up to 52.9 µM; activity change, negative = inhibition: at the top concentration. In a few lines:
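Biochemical qHTS: compounds run as interplate titrations against purified firefly enzyme, with D-luciferin and ATP each at its KM concentration. Light output recorded by CCD imaging.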
For `Cc1ccc(Cl)c(Nc2ccccc2C(=O)O)c1Cl`, the “activity change, negative = inhibition” value is 0.772%.
Still for that read-out and setting: under `C=C(C)C(=O)OCCOCCOC(=O)C(=C)C` stands -1.09% [at 115 µM]; under `CC(C)(c1ccccc1)c1ccccc1`, 0.0345% [at 115 µM]; under `c1ccc(C[n+]2cccc3ccccc32)cc1`, 0.808% [at 115 µM].
Consider `CCC1CO1` (stereo not given), for which the “activity change, negative = inhibition” value was 2.46% [at 115 µM].
With `Cc1cscn1`, the “activity change, negative = inhibition” value was 3.82% [at 115 µM].
On the same count and under the same terms, under `CC1(C)S[C@@H]2[C@H](NC(=O)C(c3ccccc3)S(=O)(=O)O)C(=O)N2[C@H]1C(=O)O` (stereo not given in full) stands 1.7%; under `CC1(C)[C@@H](OC(=O)CCC(=O)O)CC[C@]2(C)[C@H]3C(=O)C=C4[C@@H]5C[C@@](C)(C(=O)O)CC[C@]5(C)CC[C@@]4(C)[C@]3(C)CC[C@@H]12`, 6.26%; under `CC(=O)Oc1ccc([N+](=O)[O-])cc1CCl`, 1.55% [at 115 µM].
Take `CCCCCCCCCCCCCCN(CCO)CCO`: the “activity change, negative = inhibition” value was -3.5% [at 115 µM].
In the case of `O=C(/C=C/c1ccc(O)c(O)c1)O[C@@H]1C[C@@](OC(=O)/C=C/c2ccc(O)c(O)c2)(C(=O)O)C[C@@H](O)[C@@H]1O`, the “activity change, negative = inhibition” value is -0.859%.
On the same count and under the same terms, in the case of `O[C@@H]1CO[C@H]2[C@@H]1OC[C@@H]2O` it was -1.8%; in that of `O=c1[nH]ncc2ccccc12`, -0.344% [at 115 µM]; in that of `O=C(CCCN1CC=C(n2c(=O)[nH]c3ccccc32)CC1)c1ccc(F)cc1`, -1.81%.
`C=C/C(C)=C/C/C=C(\C)CCC=C(C)C`: the “activity change, negative = inhibition” value is 3.35% [at 115 µM].
Same read-out and setting: in the case of `CCOC(=O)c1ccc(C#Cc2ccc3c(c2)C(C)(C)CCS3)nc1` it was -6.9%.
Regarding `CCCCCCCCN`, the “activity change, negative = inhibition” value is 2.8% [at 115 µM].
Same read-out and setting: under `CC1CC(C)C(=O)C1=O` (stereo not given) stands 1.37% [at 115 µM].
On the same count and under the same terms, in the case of `COC(=O)CCS` it was -0.421% [at 115 µM]; in that of `Cc1ccc2c(Br)cc(Br)c(O)c2n1`, 0.0059%; in that of `CCC(OCCCOC)OC(C)=O` (stereo not given), 2.33% [at 115 µM].
The same measure, in the same setting: in the case of `CO[C@]1(NC(=O)CSC(F)F)C(=O)N2C(C(=O)O)=C(CSc3nnnn3CCO)CO[C@H]21` it was -2.56%; in that of `CCCCCCC(C)(C)C(=O)O`, 2.77% [at 115 µM].
With `O=C1CCCCCCCCCCOCCCCO1`, the “activity change, negative = inhibition” value was 1.48% [at 115 µM].
On the same count and under the same terms, in the case of `CCn1cc(C(=O)O)c(=O)c2cc(F)c(N3CCNCC3)cc21` it was -1.87%.
Same read-out and setting: under `CCOc1ccccc1O[C@H](c1ccccc1)[C@H]1CNCCO1` stands -1.68%; under `Cc1[nH]cnc1CN1CCc2c(c3ccccc3n2C)C1=O`, -1.32%.
Regarding `CCCCCCCC/C=C\CCCCCCCCCCCC(=O)O`, the “activity change, negative = inhibition” value is 1.54% [at 115 µM].
In the case of `Oc1cc2c(cc1O)[C@H]1c3ccc(O)c(O)c3OC[C@@]1(O)C2`, the Potency is 32.1 µM (active).
For `O=C(OC(=O)c1ccccc1)c1ccccc1`, the “activity change, negative = inhibition” value was 4.12% [at 115 µM].
On the same count and under the same terms, in the case of `Brc1cc(Br)c(Oc2cc(Br)c(Br)cc2Br)cc1Br` it was 0.0522%.
Take `CCN(CC)CCNC(=O)COc1ccc(OC)cc1`: the “activity change, negative = inhibition” value is -0.652%.
In the case of `NNC(=O)CP(=O)(c1ccccc1)c1ccccc1`, the “activity change, negative = inhibition” value is -1.46%.
Turning to `C=C(C)CCCC(C)CCO` (stereo not given), the “activity change, negative = inhibition” value is 4.24% [at 115 µM].
The same measure, in the same setting: under `O=C(O)CCC(=O)C(=O)O` stands 1.8% [at 115 µM].
With `Nc1ccc(N=Nc2ccccc2)c(N)c1`, the Potency is 2.47 µM (active).
Turning to `CC(C)=CCC1C(=O)N(c2ccccc2)N(c2ccccc2)C1=O`, the “activity change, negative = inhibition” value was 0.828%.
Same read-out and setting: in the case of `COC(=O)CS` it was 1.38% [at 115 µM]; in that of `CC(=O)OCC[N+](C)(C)C`, 6.18%.
As to `NCCNCCO`, the “activity change, negative = inhibition” value was 1.17% [at 115 µM].
